Where “and” joins values, the source holds several entries; their conditions need not be identical. Equal values may be shown once. Inconclusive results are not listed. A call without a number means that no potency is given here. Where a structure was tested more than once in an assay, its records may differ in their call. Calls of active or inactive are those of the source. Unless noted, calls follow the shape of the dose curve; as a rule, active = well fitted curve in the direction sought with a large enough effect in the repeat runs; inconclusive = weak or mixed curves; inactive = no such curve, though single readings can be large; an effect the other way counts as inactive or inconclusive.
Assays:
[1] = qHTS assay for small molecule agonists of the p53 signaling pathway (AID 651631; calls by dose curve; also: nearly all actives have a fitted effect of over 15% in size; also: potency is read from the fitted curve at half-maximal effect)
Summary of the method: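 Readout was fluorescence from the LiveBLAzer FRET substrate, applied for 2 h at room temperature after 16 h compound exposure at 37 °C. Cells were the p53RE-bla HCT-116 line, with beta-lactamase driven by p53 response elements.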

[2] = qHTS assay for small molecules that induce genotoxicity in human embryonic kidney cells expressing luciferase-tagged ATAD5 (AID 651632); also: nearly all actives have a fitted effect of over 15% in size
Summary of the method: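 ATAD5-luc HEK293T, 2,000 cells/well; cpd or DMSO pin-transferred; 16 hr, 37C/5% CO2; Amplite 30 min RT; luminescence.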

[3] = qHTS assay for small molecule agonists of the p53 signaling pathway - cell viability (AID 651633; calls by dose curve; also: nearly all actives have a fitted effect of over 30% in size; also: potency is read from the fitted curve at half-maximal effect)
Summary of the method: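 Viability counter-read: CellTiter-Glo luminescence (30 min, room temperature) in the same p53RE-bla plates. These plates had been exposed to compounds for 16 h at 37 C.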

[4] = qHTS assay for small molecules that induce genotoxicity in human embryonic kidney cells expressing luciferase-tagged ATAD5 - cell viability (AID 651634; calls by dose curve; also: nearly all actives have a fitted effect of over 25% in size)
Summary of the method: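 Fluorescence from CellTiter-Fluor, reporting protease activity within live cells, served as the viability read-out. HEK293T cells carrying luciferase-tagged ATAD5 had been treated with compound for 15.5 hr at 37C.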

[5] = qHTS assay for small molecule disruptors of the mitochondrial membrane potential - cell viability (AID 720634; calls by dose curve; also: nearly all actives have a fitted effect of over 20% in size; also: potency is read from the fitted curve at half-maximal effect)
Summary of the method: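 Cells: HepG2, 2,000/well, attached overnight. Compound 1 hr, 37 C/5% CO2. +m-MPI dye, +CellTiter-Glo 30 min RT. Readout: luminescence (ATP).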

[6] = qHTS assay to test for compound auto fluorescence at 590 nm (red) in HepG2 cells (AID 720674)
Summary of the method: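 Red autofluorescence (Ex/Em 540/590 nm, Rose Bengal sodium equivalents) was measured in HepG2 cells, 2,000 per well in MEM plus 10% FBS, plated overnight at 37 C. Readings were taken 1 hr after adding 23 nL compound or DMSO, at 37 C and 5% CO2.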

[7] = qHTS assay to test for compound auto fluorescence at 535 nm (green) in HepG2 cells (AID 720675)
[8] = qHTS assay to test for compound auto fluorescence at 460 nm (blue) in HEK293 cells (AID 720678)
Summary of the method: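 Triamterene serves as the blue fluorophore standard. Compound signal at 405/460 nm is read in HEK293 wells (2,000 cells, 10% dialyzed FBS) after overnight treatment at 37C.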

[9] = qHTS assay to test for compound auto fluorescence at 590 nm (red) in HEK293 cells (AID 720679)
Summary of the method: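 We plated HEK293 cells in 10% dialyzed FBS medium, let them adhere for 4-5 hr, then added 23 nL compound. Overnight at 37C and 5% CO2 preceded fluorescence measurement at 540/590nm.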

[10] = qHTS assay to test for compound auto fluorescence at 460 nm (blue) in HEK293 cell free culture (AID 720681)
Summary of the method: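 Blue fluorescence (Ex 405/Em 460 nm, triamterene-equivalent) was read immediately after pin transfer of compound or DMSO into medium (DMEM, 10% FBS) without cells.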

[11] = qHTS assay to test for compound auto fluorescence at 535 nm (green) in HEK293 cell free culture (AID 720682)
Summary of the method: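 Compounds were pin-transferred into cell-free DMEM with 10% FBS, and green fluorescence was read at excitation 485 nm and emission 535 nm. Intensities were expressed as fluorescein-equivalent values.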

[12] = qHTS assay to test for compound auto fluorescence at 590 nm (red) in HEK293 cell free culture (AID 720683)
Summary of the method: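 Red-channel autofluorescence of compounds in culture medium (DMEM, 10% FBS), no cells, measured at 540/590 nm. Rose Bengal sodium is the reference fluorophore for equivalence.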

[13] = qHTS assay to test for compound auto fluorescence at 590 nm (red) in HepG2 cell free culture (AID 720684)
Summary of the method: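 Steps: dispense MEM/10% FBS medium, no cells; pin compound or DMSO vehicle; read red channel, Ex/Em 540/590 nm. Output given as Rose Bengal sodium equivalents.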

[14] = qHTS assay to test for compound auto fluorescence at 460 nm (blue) in HepG2 cell free culture (AID 720685)
Summary of the method: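 Compound (23 nL) or DMSO pinned into cell-free MEM with 10% FBS; blue fluorescence read at 405/460 nm excitation/emission, expressed as auto-fluorescence equivalency to triamterene.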

[15] = qHTS assay to test for compound auto fluorescence at 535 nm (green) in HepG2 cell free culture (AID 720686)
[16] = qHTS assay to test for compound auto fluorescence at 460 nm (blue) in HepG2 cells (AID 720687)
Summary of the method: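 Blue-channel autofluorescence (Ex/Em 405/460 nm, triamterene-equivalent) was measured after 1 hr compound exposure at 37 C, 5% CO2. Cells were HepG2, plated overnight at 37 C in MEM plus 10% FBS.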

[17] = target: Glucocorticoid receptor (Homo sapiens) (UniProt P04150); experiment: qHTS assay to identify small molecule agonists of the glucocorticoid receptor (GR) signaling pathway (AID 720691; active = well fitted activation curve with a large enough effect in the signal ratio in the repeat runs, not every such curve was filed as active; the % refers to the signal ratio)
Summary of the method: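 Fluorescence intensity from LiveBLAzer B/G FRET substrate (2 h, room temperature) reports beta-lactamase expression driven by the glucocorticoid response element in GR-bla HeLa cells after 18 h compound exposure at 37 C.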

[18] = target: Glucocorticoid receptor (Homo sapiens) (UniProt P04150); experiment: qHTS assay to identify small molecule antagonists of the glucocorticoid receptor (GR) signaling pathway (AID 720692; active = well fitted inhibition curve with a large enough effect in the signal ratio in the repeat runs, not every such curve was filed as active; the % refers to the signal ratio; also: potency is read from the fitted curve at half-maximal effect)
Summary of the method: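 HeLa GR-bla cells; cmpd + dex 5 nM final, 18 h 37 C; LiveBLAzer B/G FRET substrate 2 h RT; fluorescence intensity read. Antagonist mode, qHTS.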

[19] = qHTS assay for small molecule disruptors of the mitochondrial membrane potential (AID 720635); also: potency is read from the fitted curve at half-maximal effect
Summary of the method: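 Mitochondrial membrane potential tracked with Mito-MPS dye, red aggregates (ex 540/em 590 nm) against green monomers (ex 490/em 535 nm). Compound treatment 1 hr at 37C, dye 30 min in HepG2.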

[20] = qHTS assay to test for compound auto fluorescence at 535 nm (green) in HEK293 cells (AID 720680)

Chain of Glucocorticoid receptor (Homo sapiens) (P04150 whole entry, looked up): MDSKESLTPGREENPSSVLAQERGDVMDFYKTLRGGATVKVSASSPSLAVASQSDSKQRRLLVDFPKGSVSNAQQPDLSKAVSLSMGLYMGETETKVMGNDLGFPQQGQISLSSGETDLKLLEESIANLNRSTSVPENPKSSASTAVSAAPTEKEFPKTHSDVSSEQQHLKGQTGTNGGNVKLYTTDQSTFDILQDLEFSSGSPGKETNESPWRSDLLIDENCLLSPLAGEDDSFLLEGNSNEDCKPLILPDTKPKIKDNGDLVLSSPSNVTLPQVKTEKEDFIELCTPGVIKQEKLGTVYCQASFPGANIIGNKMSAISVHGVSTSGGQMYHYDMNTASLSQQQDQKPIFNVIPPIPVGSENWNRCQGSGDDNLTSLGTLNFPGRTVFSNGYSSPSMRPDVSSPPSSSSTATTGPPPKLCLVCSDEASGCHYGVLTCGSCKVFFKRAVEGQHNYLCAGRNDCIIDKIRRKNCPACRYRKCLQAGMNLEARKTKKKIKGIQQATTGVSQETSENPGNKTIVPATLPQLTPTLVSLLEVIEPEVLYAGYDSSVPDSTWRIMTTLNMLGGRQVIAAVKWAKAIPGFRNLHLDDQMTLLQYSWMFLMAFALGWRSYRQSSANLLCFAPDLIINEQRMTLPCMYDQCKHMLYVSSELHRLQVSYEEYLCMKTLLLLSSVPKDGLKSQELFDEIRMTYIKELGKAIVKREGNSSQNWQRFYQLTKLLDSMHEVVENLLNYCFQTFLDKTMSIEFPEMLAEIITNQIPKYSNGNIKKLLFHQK

Structure (SMILES)	Potency [1]	Potency [2]	Potency [3]	Potency [4]	Potency [5]	outcome [6]	outcome [7]	outcome [8]	outcome [9]	outcome [10]	outcome [11]	outcome [12]	outcome [13]	outcome [14]	outcome [15]	outcome [16]	Potency [17]	Potency [18]	Potency [19]	outcome [20]
COc1ccc(C=O)cc1	inactive	inactive	inactive	inactive	inactive	inactive	inactive	inactive	inactive	inactive	inactive	inactive	inactive	inactive	inactive	inactive	inactive	inactive	–	–
CCN(CC)C(=O)/C(Cl)=C(\C)OP(=O)(OC)OC	inactive	inactive	inactive	inactive	inactive	inactive	–	inactive	inactive	inactive	inactive	inactive	inactive	inactive	inactive	inactive	inactive	inactive	inactive	–
O=C(O)C(F)(F)C(F)(F)C(F)(F)C(F)(F)C(F)(F)C(F)(F)C(F)(F)F	inactive	inactive	inactive	inactive	inactive	inactive	–	inactive	inactive	inactive	inactive	inactive	–	inactive	inactive	inactive	–	–	–	–
c1ccc(NNc2ccccc2)cc1	inactive	inactive	inactive	inactive	–	inactive	inactive	inactive	inactive	inactive	inactive	inactive	inactive	inactive	inactive	inactive	inactive	inactive	inactive	inactive
Nc1ccc(-c2ccccc2)cc1	inactive	inactive	inactive	inactive	–	inactive	inactive	inactive	inactive	inactive	inactive	inactive	inactive	inactive	inactive	inactive	–	–	–	inactive
CC(C)N(C(=O)SCC(Cl)=C(Cl)Cl)C(C)C	inactive	inactive	inactive	inactive	–	inactive	inactive	inactive	inactive	inactive	–	inactive	–	inactive	inactive	inactive	inactive	inactive	13.5 µM (active)	inactive
Cc1ccc(OP(=O)(Oc2ccc(C)cc2)Oc2ccc(C)cc2)cc1	inactive	inactive	inactive	inactive	–	inactive	–	inactive	inactive	inactive	inactive	inactive	–	inactive	inactive	inactive	inactive	inactive	24.3 µM (active)	inactive
CCCCC(CC)COC(=O)c1ccc(C(=O)OCC(CC)CCCC)c(C(=O)OCC(CC)CCCC)c1 (stereo unspecified)	inactive	inactive	inactive	inactive	–	inactive	–	inactive	inactive	inactive	inactive	inactive	inactive	inactive	inactive	inactive	inactive	inactive	–	inactive
Clc1nc(Cl)nc(Cl)n1	inactive	inactive	inactive	inactive	inactive	inactive	–	inactive	inactive	inactive	inactive	inactive	–	inactive	inactive	inactive	inactive	inactive	inactive	inactive
CCOC(=S)S	inactive	–	inactive	inactive	inactive	inactive	–	inactive	inactive	inactive	–	inactive	inactive	inactive	inactive	inactive	–	–	inactive	inactive
Nn1cnnc1	inactive	inactive	inactive	inactive	inactive	inactive	–	inactive	inactive	inactive	inactive	inactive	–	inactive	inactive	inactive	inactive	inactive	inactive	inactive
OCC(O)CO	inactive	inactive	inactive	inactive	inactive	–	–	–	–	–	–	–	–	–	–	–	inactive	inactive	inactive	–
CC(C)C(=O)OCC(C)(C)C(OC(=O)C(C)C)C(C)C (stereo unspecified)	inactive	inactive	30.9 µM (active) and inactive	inactive	inactive	inactive	inactive	inactive	inactive	inactive	–	inactive	inactive	inactive	inactive	inactive	inactive	inactive	–	–
Cc1cc(Cl)ccc1OCCCC(=O)O	inactive	inactive	inactive	inactive	–	inactive	inactive	inactive	inactive	inactive	inactive	inactive	inactive	inactive	inactive	inactive	inactive	inactive	–	–
O=C(O)CC[N+](=O)[O-]	inactive	–	inactive	inactive	inactive	inactive	inactive	inactive	inactive	inactive	–	inactive	inactive	inactive	inactive	inactive	inactive	inactive	inactive	–
N[C@@H](Cc1ccc(N(CCCl)CCCl)cc1)C(=O)O	13.3 µM (active) and 26.2 µM (active)	inactive	inactive	inactive	inactive	inactive	inactive	inactive	inactive	inactive	inactive	inactive	–	inactive	inactive	inactive	inactive	inactive	–	inactive
O=[N+]([O-])c1c(Cl)c(Cl)c(Cl)c(Cl)c1Cl	inactive	inactive	inactive	inactive	inactive	inactive	–	inactive	inactive	inactive	inactive	inactive	inactive	inactive	inactive	inactive	inactive	30.9 µM (active)	–	inactive
CCC(C)c1ccc(O)cc1 (stereo unspecified)	–	inactive	inactive	inactive	inactive	inactive	inactive	inactive	inactive	inactive	–	inactive	inactive	inactive	inactive	inactive	inactive	inactive	27.6 µM (active) and 24.3 µM (active)	inactive
C=CCc1ccc(OC)cc1	–	–	inactive	inactive	inactive	inactive	inactive	inactive	inactive	inactive	inactive	inactive	inactive	inactive	inactive	inactive	–	–	–	inactive
O=S(=O)(Oc1ccc(Cl)cc1)c1ccc(Cl)cc1	–	inactive	inactive	inactive	inactive	inactive	inactive	inactive	inactive	inactive	inactive	inactive	inactive	inactive	inactive	inactive	inactive	–	31 µM (active) and 12.2 µM (active)	inactive
Nc1ccc(-c2ccc(N)c(N)c2)cc1N	–	inactive	48.6 µM (active)	inactive	inactive	inactive	–	inactive	inactive	inactive	–	inactive	–	inactive	inactive	inactive	–	–	216 nM (active) and 7.7 µM (active)	inactive
CCCCC(CC)COC(=O)Cl (stereo unspecified)	–	inactive	inactive	inactive	–	inactive	inactive	inactive	inactive	inactive	inactive	inactive	–	inactive	inactive	inactive	inactive	inactive	–	–
N#CC(Br)Br	–	inactive	inactive	inactive	inactive	inactive	–	inactive	inactive	inactive	inactive	inactive	inactive	inactive	inactive	inactive	inactive	inactive	inactive	inactive
CC(C)(C)c1ccccc1O	–	inactive	inactive	inactive	–	inactive	inactive	inactive	inactive	inactive	inactive	inactive	inactive	inactive	inactive	inactive	inactive	inactive	–	–
CC(C)(c1cc(Cl)c(O)c(Cl)c1)c1cc(Cl)c(O)c(Cl)c1	–	inactive	61.1 µM (active)	inactive	inactive	inactive	inactive	inactive	inactive	inactive	inactive	inactive	inactive	inactive	inactive	inactive	inactive	12.3 µM (active) and 6.92 µM (active)	2.43 µM (active) and 2.73 µM (active)	inactive
CC(C)Oc1cc(-n2nc(C(C)(C)C)oc2=O)c(Cl)cc1Cl	–	inactive	inactive	inactive	12 µM (active) and 54.5 µM (active)	inactive	inactive	inactive	inactive	inactive	–	inactive	–	inactive	inactive	inactive	inactive	–	24 µM (active) and 43.3 µM (active)	inactive

— PubChem BioAssay (Tox21)
